Experimental findings from PubChem BioAssay (NCATS) are described below.

The nature of test [1]: Cell Viability - LYMP2-010 (AID 981). Further: on the % scale 0 is the no-effect control and ±100 the full control effect; nearly all actives have a fitted effect of over 55% in size. Put shortly: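 Luminescent ATP signal (CellTiter-Glo) served as the viability read-out. Cells of the human lymphoblastoid line were treated with compound over a concentration range for 24 hours at 37 C, and AC50 values came from Hill-equation modeling.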
Test [2] is described as follows: Cell Viability - LYMP2-014 (AID 983).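 Further: series mostly up to about 92 µM; cells exposed to compound for 24 h at 37 °C; plate controls were DMSO only for no effect and 92 µM tetraoctylammonium bromide for full effect; nearly all actives have a fitted effect of over 50% in size.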 In short, it runs like this: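 Luminescent ATP signal (CellTiter-Glo, 30 min at room temperature) serves as the viability read-out after 24 hr compound exposure at 37 C. Cells were seeded at 2500 per well and settled 5 hr beforehand.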
Test [3] can be described thus: Cell Viability - LYMP2-016 (AID 984). Further: on the % scale 0 is the no-effect control and ±100 the full control effect; nearly all actives have a fitted effect of over 55% in size. In short, it runs like this: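 Cells were seeded at 2500 per well and rested 5 hr before a 24 hr compound exposure at 37 C. Viability was then gauged as cellular ATP by luciferase luminescence, with AC50 values fitted to the Hill equation.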
A short description of test [4]: Cell Viability - LYMP2-018 (AID 985).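 Further: plate controls were DMSO only for no effect and tetraoctylammonium bromide at 92 µM for full effect; nearly all actives have a fitted effect of over 50% in size.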 In short, it runs like this:
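Luminescent ATP signal (CellTiter-Glo, read after 30 min at room temperature) reports viable cells after 24 hr compound treatment at 37 C. Concentration-response data were fitted to the standard Hill equation for AC50.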

A short description of test [5]: Cell Viability - LYMP2-022 (AID 987).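 Further: 0% = DMSO alone and full effect = tetraoctylammonium bromide at 92 µM; nearly all actives have a fitted effect of over 55% in size.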 In short, it runs like this:
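qHTS: human lymphoblastoid cells 2500/well; 5 hr 37 C; cpd added; 24 hr 37 C; CellTiter-Glo, 30 min RT; luminescence. AC50 via Hill fit; tetraoctylammonium bromide positive ctrl.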

Test [6] is described as follows: Cell Viability - LYMP2-024 (AID 988).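 Further: plate controls were DMSO only for no effect and 92 µM tetraoctylammonium bromide for full effect; nearly all actives have a fitted effect of over 60% in size.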 In short, it runs like this: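 Steps: seed 2500 cells/well, 5 hr 37 C; add compound, 24 hr 37 C; add CellTiter-Glo, 30 min room temperature; read luminescence. AC50 derived by Hill modelling of concentration-dependent ATP loss.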
Test [7] in a line: Cell Viability - LYMP2-026 (AID 989).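 Further: cells exposed to compound for 24 h at 37 °C; on the % scale 0 is the no-effect control and ±100 the full control effect; nearly all actives have a fitted effect of over 50% in size.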 Put shortly:
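Luminescent ATP signal (CellTiter-Glo, 30 min room temperature) measures viable lymphoblastoid cells after 24 hr compound treatment at 37 C. Decreased ATP reflects acute toxicity; AC50 values come from Hill-equation modeling.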

A short description of test [8]: Cell Viability - LYMP1-002 - Assay at 24 hr (AID 993). Further: on the % scale 0 is the no-effect control and ±100 the full control effect. In short, it runs like this:
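Cells plated 2500/well, 5 hr 37 C; compounds added, 24 hr 37 C; CellTiter-Glo added, 30 min RT; luminescence read. Tetraoctylammonium bromide positive control. Hill-equation AC50.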

Test [9] can be described thus: Cell Viability - LYMP1-002 - Assay at 40 hr (AID 994).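 Further: 0% = DMSO only and full inhibition = 92 µM tetraoctylammonium bromide; nearly all actives have a fitted effect of over 60% in size.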 In short, it runs like this: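 Luminescent ATP signal served as the viability readout, with decreases taken as toxicity. Cells were treated with compounds across a concentration range for 40 hours at 37 C, and AC50 values came from standard Hill modeling.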
Test [10] has as its target Estrogen receptor (Homo sapiens) (UniProt P03372). Kind of test: qHTS assay for small molecule antagonists of estrogen receptor alpha signaling (AID 588513; active means well fitted curve in the direction sought with a large enough effect in the signal ratio, with a control signal flat, not every such curve was filed as active; the % refers to the signal ratio; further: on the % scale 0 is the no-effect control and ±100 the full control effect). In short, it runs like this: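 Fluorescence from CCF4 substrate after 2 h at room temperature gave reporter activity; cells had been exposed to compound and 0.5nM 17-beta-estradiol for 18 h at 37 C. Hill-equation fitting yielded IC50 and maximal response.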
Background: qHTS replaces the single test concentration by a dilution series.

Test [11] shares this target. Put plainly: qHTS assay for small molecule agonists of estrogen receptor alpha signaling (AID 588514; calls by dose curve; further: potency means the concentration at half of the fitted maximal effect; nearly all actives have a fitted effect of over 70% in size). Put shortly: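 Cells were plated at 5000/well, incubated 4 hrs at 37 C, dosed with compound titration series, incubated 18 hrs at 37 C, loaded with CCF4 dye for 2 hrs at RT, then fluorescence was read.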
The target of test [12] is Glucocorticoid receptor (Homo sapiens) (UniProt P04150). Kind of test: qHTS assay for small molecule agonists of glucocorticoid receptor signaling (AID 588532; active means well fitted curve in the direction sought with a large enough effect in the signal ratio, with a control signal flat; the % refers to the signal ratio;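 further: 100% = dexamethasone at 0.1 µM and 0% = DMSO only wells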). The conditions noted are these: HeLa MMTV-bla, beta-lactamase ratio, agonist, 18 h; stronger effect = higher value; percent of dexamethasone control, DMSO zero. In short, it runs like this:
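Stimulation of a glucocorticoid response element-driven beta-lactamase gene was measured in HeLa cells. Responses were scaled between DMSO basal and 0.1 uM dexamethasone, then fitted for half-maximal stimulation.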

Test [13] shares this target. Kind of test: qHTS assay for small molecule antagonists of glucocorticoid receptor signaling (AID 588533; active means well fitted inhibition curve with a large enough effect in the signal ratio, with a control signal flat, not every such curve was filed as active; the % refers to the signal ratio;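 further: cells stimulated with 2 nM dexamethasone as agonist; on the % scale 0 is the no-effect control and ±100 the full control effect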). In short, it runs like this:
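Antagonist-mode qHTS: compound titrations added to GRE-bla HeLa cells, then dexamethasone 2 nM final; 18 h, 37 C. CCF4 FRET fluorescence normalized to dexamethasone and DMSO; IC50 from Hill fit.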

Test [14] is described as follows: qHTS assay for small molecule antagonists of peroxisome proliferator-activated receptor delta signaling (AID 588535; active means well fitted inhibition curve with a large enough effect in the signal ratio, with a control signal flat, not every such curve was filed as active; the % refers to the signal ratio;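 on max response: cells co-treated with a PPAR-delta agonist as stimulator during compound exposure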). The conditions noted are these: HEK293T PPARd-UAS-bla, beta-lactamase FRET ratio, 18 h; 460 nm channel. In short, it runs like this:
(§1)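 Reporter: UAS-bla under PPAR-delta response element, HEK293T host. Medium: 2% charcoal/dextran FBS. Dosing: titration, 18 hrs, 37 C. Detection: CCF4, 2 hrs RT, 405 ex/460 and 530 em.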

Test [15] concerns the target Peroxisome proliferator-activated receptor delta (Homo sapiens) (UniProt Q03181). Described as above. In short, it runs like this: as §1
Test [16] deals with Peroxisome proliferator-activated receptor gamma (Homo sapiens) (UniProt P37231). Kind of test: qHTS assay for small molecule antagonists of peroxisome proliferator-activated receptor gamma signaling (AID 588537; active means well fitted inhibition curve with a large enough effect in the signal ratio, with a control signal flat, not every such curve was filed as active; the % refers to the signal ratio;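 further: reporter cells co-stimulated with 50 nM rosiglitazone agonist during compound treatment; % of control where 0% means no effect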). In short, it runs like this: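 We seeded GeneBLAzer HEK293 reporter cells at 3000 per well, allowed 6-6.5 h attachment at 37 C, then co-treated with test compound titrations and 50 nM rosiglitazone overnight (16 h). Inhibition was quantified from 460/530 nm emission ratios.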
Sequence of Peroxisome proliferator-activated receptor gamma (Homo sapiens) (P37231 whole entry, looked up): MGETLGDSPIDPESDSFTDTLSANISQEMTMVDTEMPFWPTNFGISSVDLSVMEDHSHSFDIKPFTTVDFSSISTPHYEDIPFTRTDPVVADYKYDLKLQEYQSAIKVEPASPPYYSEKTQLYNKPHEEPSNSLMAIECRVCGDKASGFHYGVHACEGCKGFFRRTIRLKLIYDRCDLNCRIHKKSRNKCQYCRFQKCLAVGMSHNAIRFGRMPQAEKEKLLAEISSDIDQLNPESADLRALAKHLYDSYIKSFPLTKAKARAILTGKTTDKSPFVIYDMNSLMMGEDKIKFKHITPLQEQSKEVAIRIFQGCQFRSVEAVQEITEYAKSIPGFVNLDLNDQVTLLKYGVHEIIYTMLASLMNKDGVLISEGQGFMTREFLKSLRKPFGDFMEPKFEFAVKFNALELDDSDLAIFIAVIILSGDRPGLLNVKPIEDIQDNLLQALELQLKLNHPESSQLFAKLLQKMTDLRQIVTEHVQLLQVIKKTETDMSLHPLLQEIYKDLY

In test [17] the target is Vitamin D3 receptor (Homo sapiens) (UniProt P11473). Kind of test: qHTS assay for small molecule antagonists of vitamin D receptor signaling (AID 588541; calls by dose curve;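 further: receptor activated by calcitriol during compound treatment; series mostly up to about 77 µM; on the % scale 0 is the no-effect control and ±100 the full control effect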). In short, it runs like this:
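VDR-UAS-bla HEK293T cells (2000/well, 2% charcoal-stripped FBS) were treated with titrated compounds plus 1-alpha,25-dihydroxyvitamin D3 (50 nM or 3 nM final) for 16 h at 37 C. CCF4 beta-lactamase fluorescence was read; Hill fits gave IC50.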

Test [18] has the same target. Put plainly: qHTS assay for small molecule agonists of vitamin D receptor signaling (AID 588543; calls by dose curve;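 further: 0% = DMSO basal and 100% = reference agonist control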). In short, it runs like this: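 Reporter cells (HEK293T, VDR-UAS-bla) were seeded in medium with 2% charcoal-stripped serum and incubated 5 h, then compounds in concentration series were added for 16 h at 37 °C. Stimulation was scaled between DMSO basal and 50 nM 1α,25-dihydroxyvitamin D3.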

A short description of test [19]: qHTS assay for small molecule agonists of retinoid X receptor alpha signaling (AID 588544; calls by dose curve;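 on activation: 0% = DMSO basal wells and 100% = reference agonist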). Particulars: HEK293T RXRa-UAS-bla, beta-lactamase reporter, 18 h; 530 nm emission.
Test [20] deals with Retinoic acid receptor RXR-alpha (Homo sapiens) (UniProt P19793). The description is as above.
Sequence of Retinoic acid receptor RXR-alpha (Homo sapiens) (P19793 whole entry, looked up): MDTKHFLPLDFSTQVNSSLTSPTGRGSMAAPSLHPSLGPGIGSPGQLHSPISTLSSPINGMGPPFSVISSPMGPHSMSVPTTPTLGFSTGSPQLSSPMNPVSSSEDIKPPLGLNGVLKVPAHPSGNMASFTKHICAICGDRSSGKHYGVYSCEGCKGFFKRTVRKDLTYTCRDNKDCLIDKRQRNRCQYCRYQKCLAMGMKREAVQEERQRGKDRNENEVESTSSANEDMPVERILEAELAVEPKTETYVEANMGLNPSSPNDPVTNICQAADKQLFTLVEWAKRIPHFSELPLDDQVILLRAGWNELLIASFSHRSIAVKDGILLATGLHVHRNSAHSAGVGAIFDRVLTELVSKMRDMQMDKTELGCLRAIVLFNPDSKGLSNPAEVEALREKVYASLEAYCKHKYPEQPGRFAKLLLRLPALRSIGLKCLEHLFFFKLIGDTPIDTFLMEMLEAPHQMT

Values joined by “and” are separate entries in the source; they are usually repeats but may differ in a detail not shown here. Equal entries are not always repeated. Inconclusive results are not listed. Active and inactive are the calls of the source. Unless noted, the call rests on the fitted dose curve; in most records, active means well fitted cell-killing curve with a large enough effect; inconclusive means small, poorly fitted or top-dose-only effect; inactive means flat fitted curve, though single readings scatter.

Sequence of Glucocorticoid receptor (Homo sapiens) (P04150 whole entry, looked up): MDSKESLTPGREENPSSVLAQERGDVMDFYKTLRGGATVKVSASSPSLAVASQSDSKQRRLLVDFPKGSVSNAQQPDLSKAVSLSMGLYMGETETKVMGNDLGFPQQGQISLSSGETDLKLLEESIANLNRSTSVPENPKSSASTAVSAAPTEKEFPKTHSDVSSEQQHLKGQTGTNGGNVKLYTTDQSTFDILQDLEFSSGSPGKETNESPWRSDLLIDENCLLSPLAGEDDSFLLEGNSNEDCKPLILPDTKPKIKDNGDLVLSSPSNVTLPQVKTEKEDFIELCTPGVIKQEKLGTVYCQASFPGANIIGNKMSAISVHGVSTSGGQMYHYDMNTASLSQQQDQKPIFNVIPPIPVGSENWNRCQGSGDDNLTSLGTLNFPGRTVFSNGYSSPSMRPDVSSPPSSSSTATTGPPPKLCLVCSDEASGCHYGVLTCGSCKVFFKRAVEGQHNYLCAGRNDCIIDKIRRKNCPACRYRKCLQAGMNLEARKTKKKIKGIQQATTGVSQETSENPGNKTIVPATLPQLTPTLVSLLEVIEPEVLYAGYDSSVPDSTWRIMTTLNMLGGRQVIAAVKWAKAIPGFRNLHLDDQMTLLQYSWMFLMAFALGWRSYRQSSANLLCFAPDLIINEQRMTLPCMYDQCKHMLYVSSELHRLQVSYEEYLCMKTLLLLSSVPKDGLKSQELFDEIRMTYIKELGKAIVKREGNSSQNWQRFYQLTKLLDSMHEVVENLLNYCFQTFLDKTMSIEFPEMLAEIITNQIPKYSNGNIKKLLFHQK
Sequence of Vitamin D3 receptor (Homo sapiens) (P11473 whole entry, looked up): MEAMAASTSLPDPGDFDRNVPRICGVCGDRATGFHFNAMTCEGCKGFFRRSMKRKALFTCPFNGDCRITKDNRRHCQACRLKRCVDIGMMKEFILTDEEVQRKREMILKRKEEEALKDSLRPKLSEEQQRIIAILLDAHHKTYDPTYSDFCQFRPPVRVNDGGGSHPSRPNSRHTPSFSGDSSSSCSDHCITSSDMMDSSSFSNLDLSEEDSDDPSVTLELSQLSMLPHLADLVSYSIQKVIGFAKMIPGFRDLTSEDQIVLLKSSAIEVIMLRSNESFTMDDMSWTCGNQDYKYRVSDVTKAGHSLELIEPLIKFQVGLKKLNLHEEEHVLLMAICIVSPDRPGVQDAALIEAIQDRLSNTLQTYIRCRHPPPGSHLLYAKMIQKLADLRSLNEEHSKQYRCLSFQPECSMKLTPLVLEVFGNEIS
Sequence of Peroxisome proliferator-activated receptor delta (Homo sapiens) (Q03181 whole entry, looked up): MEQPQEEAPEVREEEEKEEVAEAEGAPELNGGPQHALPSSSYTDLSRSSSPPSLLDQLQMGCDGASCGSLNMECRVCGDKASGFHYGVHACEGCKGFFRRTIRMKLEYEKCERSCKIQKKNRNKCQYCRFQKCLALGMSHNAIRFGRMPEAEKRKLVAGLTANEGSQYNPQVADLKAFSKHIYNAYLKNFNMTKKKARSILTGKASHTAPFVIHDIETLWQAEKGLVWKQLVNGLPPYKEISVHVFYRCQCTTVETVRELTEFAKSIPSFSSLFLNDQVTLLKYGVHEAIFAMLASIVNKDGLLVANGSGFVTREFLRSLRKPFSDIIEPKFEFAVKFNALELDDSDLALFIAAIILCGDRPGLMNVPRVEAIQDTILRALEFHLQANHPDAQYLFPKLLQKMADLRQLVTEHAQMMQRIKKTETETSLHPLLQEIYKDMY
Sequence of Estrogen receptor (Homo sapiens) (P03372 whole entry, looked up): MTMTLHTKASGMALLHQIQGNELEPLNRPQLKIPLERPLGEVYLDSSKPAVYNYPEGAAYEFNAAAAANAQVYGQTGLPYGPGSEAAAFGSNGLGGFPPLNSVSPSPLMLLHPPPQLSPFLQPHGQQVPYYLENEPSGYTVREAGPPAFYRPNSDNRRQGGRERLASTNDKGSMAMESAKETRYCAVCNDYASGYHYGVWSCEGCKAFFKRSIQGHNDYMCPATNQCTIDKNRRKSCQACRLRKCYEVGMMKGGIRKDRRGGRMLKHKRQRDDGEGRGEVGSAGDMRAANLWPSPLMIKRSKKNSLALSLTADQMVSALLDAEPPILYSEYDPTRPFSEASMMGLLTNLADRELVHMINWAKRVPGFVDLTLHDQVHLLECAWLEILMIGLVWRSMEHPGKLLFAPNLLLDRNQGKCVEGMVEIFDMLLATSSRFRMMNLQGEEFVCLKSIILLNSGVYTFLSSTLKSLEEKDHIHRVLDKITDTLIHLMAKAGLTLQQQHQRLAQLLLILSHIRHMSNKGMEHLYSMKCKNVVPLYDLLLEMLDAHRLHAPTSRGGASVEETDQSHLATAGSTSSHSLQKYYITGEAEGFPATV

Consider `CC(CCC(=O)O)(c1ccc(O)cc1)c1ccc(O)cc1`, for which the Potency result in test [1], in test [2], in test [3], in test [4], in [5] and in test [6] was “inactive” each time. In addition, the Potency entry in test [7], in test [8], in test [9], in test [13], in test [16] and in test [17] was “inactive” in each case. The Potency entry in test [18] and in test [20] was “inactive” each time. Moreover, the outcome in test [10] and in test [15] was inactive. In addition, in test [11], the Potency is 12.6 µM (active). In [12], the activation is 3.51% (inactive) and -3.34% (inactive). Also, the max response in test [14] is -42.6% and 42.4%; in [19] it was -8.9% and -10.2%.
